These results are taken from PubChem BioAssay.

Assay [1] is described as follows: P. berghei load reduction in hepatocytes – cell-based, HepG2, luciferase luminescence, HepG2 viability, primary screen (AID 624349; in the data active = parasite load remaining mostly below about 12%, no sharp cut-off; inactive = mostly above about 10%;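 note: 100% = mean of DMSO negative control wells on the same plate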). Particulars: P. berghei liver stage in HepG2, luciferase luminescence, concentration not given here; parasite load remaining: stronger effect = lower value; viability: measured here: HepG2 viability without parasites.
Assay [2] deals with Aerobactin synthetase IucA (Klebsiella pneumoniae). Description: inhibition of K. pneumoniae IucA enzyme – biochemical, Tocris library, absorbance (AID 1345561; call rule not given here;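 note: 100% = enzyme without compound and 0% = no enzyme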). Particulars: purified IucA enzyme assay, absorbance (OD) read-out; stronger effect = lower value;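 tested at 8 µM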.
Assay [3] can be described thus: viability loss in pontine glioma line – cell-based, SU-DIPG-XVII, MIPE5.0, CellTiter-Glo, qHTS, dose response (AID 1347060).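 For AC50: cells exposed to compound for 48 hours before viability readout.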 The note with it: CellTiter-Glo ATP luminescence. (In general: In ATP-based viability assays light output follows the ATP content of the culture.)
A short description of assay [4]: viability loss in pontine glioma line – cell-based, SU-DIPG-XIII, MIPE4.0, CellTiter-Glo, qHTS, dose response (AID 1347061; cut-off not given, nearly all actives have AC50 up to about 37 µM;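 note: cells exposed to compound for 48 hours before readout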). Particulars: CellTiter-Glo ATP luminescence.
Assay [5] is described as follows: viability loss in pontine glioma line – cell-based, JHH-DIPG-1, MIPE4.0, CellTiter-Glo, qHTS, dose response (AID 1347062; cut-off not given, nearly all actives have AC50 up to about 27 µM;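 for AC50: cells exposed to compound for two days before readout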). Particulars: JHH-DIPG-1 viability, CellTiter-Glo ATP luminescence.
Assay [6] is described as follows: viability loss in pontine glioma line – cell-based, SU-DIPG-XIII, MIPE5.0, CellTiter-Glo, qHTS, dose response (AID 1347064; cut-off not given, nearly all actives have AC50 up to about 23 µM). The note with it: CellTiter-Glo ATP luminescence.
Assay [7] in a line: viability loss in pontine glioma line – cell-based, SU-DIPG-XXV, MIPE5.0, CellTiter-Glo, qHTS, dose response (AID 1347065).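 Note: cells exposed to compound for 48 hours before ATP readout.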 Particulars: CellTiter-Glo ATP luminescence.
The nature of assay [8]: growth inhibition of DIPG cells – cell-based, MIPE4.0 library, CellTiter-Glo luminescence, qHTS (AID 1347066; cut-off not given, nearly all actives have AC50 up to about 30 µM;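 note: cells exposed to compound for 48 hours before readout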). The note with it: SU-DIPG-VI viability, CellTiter-Glo ATP luminescence.
A short description of assay [9]: viability loss with induced miR-34 in A549 – imaging, A549 dox-inducible miR-34, nuclei and caspase counts, primary screen (AID 1347080;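 active = compounds whose cell count with miR-34 switched on is under 0.7 times the count with it off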). Particulars: A549 miR-34 inducible, Hoechst nuclei count, 48 h.
Assay [10] can be described thus: galactose survival enhancers in mitochondrial complex I cybrids – cell-based, galactose medium, ATP luminescence, primary screen (AID 1645843;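 active = z-score of at least 1.8 in each of two replicates, scored against plate mean and spread of sample wells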;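 note: positive z means more ATP and so rescue of galactose-driven cybrid death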). Particulars: complex I mutant cybrid cells, 72 h, stronger effect = higher value.
The nature of assay [11]: growth inhibition of DIPG cells – cell-based, MIPE5.0 library, qHTS (AID 1347068; cut-off not given, nearly all actives have IC50 up to about 30 µM). The note with it: SU-DIPG-XXV viability. (Quantitative high-throughput screening tests each substance at several concentrations.)
The mark [12] stands for this setting: stronger effect = lower value, cell number ratio, induced over uninduced.
Setting [13] is: measured here: relative caspase fold change +Dox/-Dox.
Setting [14] is: measured here: total cells with miR-34 induction, stronger effect = lower value.
[15] abbreviates: measured here: total cells without miR-34 induction.

The structures appear in SMILES notation. Where “and” joins values, the source holds several entries; their conditions need not be identical. Identical values can stand only once. Results filed as inconclusive are left out. Calls of active or inactive are those of the source. Unless noted, no cut-off is given here; in the data, nearly all actives have AC50 up to about 26 µM.

On to `NC(=O)c1ccc2[nH]ccc2c1`, for which, in [1], the parasite load remaining was 32.8% (inactive). Further, the viability (commonly a read-out of living cells in per cent, often relative to untreated cells) in assay [1] was determined as 70.2%. Moreover, the remaining activity (in general, the signal under treatment as a percentage of the control signal) in assay [2] is 89.5% (inactive). For the same compound, the call in assay [3], in [4], in assay [5], in assay [6], in assay [7] and in assay [8] was inactive. Further, the fold change in assay [9] (setting [12]) is 1.06 (inactive) and 0.993 (inactive); in assay [9] (setting [13]) it was 0.967 and 0.869. Besides, the cell count in assay [9] (setting [14]) was 10600 and 9670; in assay [9] (setting [15]) it was 10000 and 9740. Moreover, in assay [10], the z-score is 1.08 (inactive) and 0.045 (inactive).

In the case of `Cc1[nH]c(/C=C2\C(=O)Nc3ccccc32)c(C)c1CCC(=O)O`, the remaining activity in [2] was 95.9% (inactive). In addition, the AC50 in assay [3] and in assay [5] was 16.6 µM (active) throughout. In addition, the fold change was 0.887 (inactive) in assay [9] (setting [12]) and 1.48 in assay [9] (setting [13]). The cell count in [9] (setting [14]) stood at 5970; in [9] (setting [15]), 6730. In addition, the z-score in assay [10] is 0.51 (inactive).

With `N[C@H](CSC(c1ccccc1)(c1ccccc1)c1ccccc1)C(=O)O`, in assay [2], the remaining activity was 104% (inactive). Moreover, the call in assay [3], in assay [4], in assay [5], in assay [6], in assay [8] and in assay [11] was inactive. The fold change in assay [9] (setting [12]) is 0.901 (inactive); in assay [9] (setting [13]), 1.4. In addition, the cell count amounted to 7800 in assay [9] (setting [14]) and 8660 in assay [9] (setting [15]). Besides, the z-score in [10] was 0.555 (inactive).

As for `CCOC(=O)C1=C(N)Oc2ccc(Br)cc2C1C(C#N)C(=O)OCC` (stereo unspecified), in [2], the remaining activity was 92.3% (inactive). Moreover, the AC50 (in general, the midpoint of the concentration-response curve, whichever way the signal moves) is 26.3 µM (active) in assay [3], 23.5 µM (active) in assay [5], 23.5 µM (active) in assay [7] and 20.9 µM (active) in assay [8]. Moreover, the call in assay [4] and in assay [11] was inactive. Also, the fold change in assay [9] (setting [12]) is 1.02 (inactive); in assay [9] (setting [13]), 1.4. Besides, the cell count came to 6950 in assay [9] (setting [14]) and 6840 in assay [9] (setting [15]). Besides, the z-score in assay [10] was -0.87 (inactive).
